The record followed here is PubChem BioAssay (NCATS).

Test [1] in a line: P-glycoprotein substrates identified in KB-8-5-11 adenocarcinoma cell line, qHTS therapeutic library screen (AID 1346987). Note: nearly all actives have a fitted effect of over 65% in size. Note: potency is the fitted concentration of half-maximal effect. The method in brief: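 KB-8-5-11: colchicine-selected sub-line of KB-3-1 over-expressing P-gp; assay medium lacked colchicine. 72 h drug exposure at 37 degree C, CellTiter-Glo.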
Test [2] in a line: Natriuretic polypeptide receptor (hNpr1) antagonism - Pilot counterscreen GloSensor control cell line (AID 1347045; calls by dose curve; note: series mostly up to about 38 µM). The method in brief: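 HEK293 cells carrying the GloSensor cGMP sensor (GIP/pGS-40F) were loaded with 2% GloSensor reagent for 2 h, exposed to compounds for 30 min, and then stimulated with 50 uM sodium nitroprusside for 20 min at room temperature.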
(In general: Counterscreens check selectivity or assay interference.)

In test [3] the target is Atrial natriuretic peptide receptor 1 (Homo sapiens) (UniProt P16066). Put plainly: Natriuretic polypeptide receptor (hNpr1) antagonism - Pilot screen (AID 1347049; calls by dose curve;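 note: agonist-evoked cGMP luminescence read 20 min after hNppA addition; series mostly up to about 58 µM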). The method in brief: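 HEK293 cells expressing hNpr1 and GloSensor cGMP luciferase, 1500/well, loaded with 2% GloSensor reagent 2 h, compound 30 min at room temperature; luminescence read before and 20 min after 0.1 nM hNppA stimulation.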
Chain of Atrial natriuretic peptide receptor 1 (Homo sapiens) (P16066 whole entry, looked up): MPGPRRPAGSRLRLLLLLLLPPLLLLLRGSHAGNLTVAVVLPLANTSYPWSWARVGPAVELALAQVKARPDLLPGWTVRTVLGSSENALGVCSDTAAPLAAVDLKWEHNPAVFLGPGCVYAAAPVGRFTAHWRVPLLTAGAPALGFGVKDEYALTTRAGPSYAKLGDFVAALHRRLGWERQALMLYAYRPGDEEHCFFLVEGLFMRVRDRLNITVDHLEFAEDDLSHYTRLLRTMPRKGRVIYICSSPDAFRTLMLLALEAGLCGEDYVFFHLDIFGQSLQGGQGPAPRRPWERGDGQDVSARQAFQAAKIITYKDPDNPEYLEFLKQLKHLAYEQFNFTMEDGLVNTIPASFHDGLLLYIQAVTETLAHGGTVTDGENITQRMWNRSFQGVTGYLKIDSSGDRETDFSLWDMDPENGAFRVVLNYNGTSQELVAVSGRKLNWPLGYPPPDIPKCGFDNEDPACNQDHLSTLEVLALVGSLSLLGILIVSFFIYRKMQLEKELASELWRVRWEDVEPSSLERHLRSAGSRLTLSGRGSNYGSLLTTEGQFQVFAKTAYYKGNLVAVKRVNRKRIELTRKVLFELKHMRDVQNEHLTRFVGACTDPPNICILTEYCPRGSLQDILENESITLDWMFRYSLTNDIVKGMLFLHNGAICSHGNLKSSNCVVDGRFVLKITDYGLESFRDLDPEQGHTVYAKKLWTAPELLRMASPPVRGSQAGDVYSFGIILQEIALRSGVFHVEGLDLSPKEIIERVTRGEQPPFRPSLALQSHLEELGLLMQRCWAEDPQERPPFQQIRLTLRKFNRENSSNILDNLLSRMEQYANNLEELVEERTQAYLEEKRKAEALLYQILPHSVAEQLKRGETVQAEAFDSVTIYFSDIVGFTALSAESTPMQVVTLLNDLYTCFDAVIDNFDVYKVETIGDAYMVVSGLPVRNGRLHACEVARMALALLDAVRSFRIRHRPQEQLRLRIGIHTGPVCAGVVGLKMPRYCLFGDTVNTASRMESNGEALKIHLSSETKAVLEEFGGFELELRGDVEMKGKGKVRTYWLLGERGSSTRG

Test [4] has as its target Atrial natriuretic peptide receptor 2 (Homo sapiens) (UniProt P20594). Nature of the test: Natriuretic polypeptide receptor (hNpr2) antagonism - Pilot subtype selectivity assay (AID 1347050; calls by dose curve). Summed up: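 HEK293 cells expressing hNpr2 and a GloSensor cGMP luciferase sensor, 1500/well, preloaded 2 h with 2% GloSensor reagent, compound 30 min, then 1 nM hNppC for 20 min. Antagonism from luminescence after versus baseline pre-read; LOPAC in 1:5 titrations.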

Test [5] can be described thus: NS1 protein of Zika virus - qHTS assay to identify small molecule inhibitors in human HEK 293 cells (AID 1347053). Note: nearly all actives have a fitted effect of over 55% in size. Note: potency is the fitted concentration of half-maximal effect. Summed up: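 Following 20 h seeding, HEK 293 cells took compound, then 1 h later ZIKV MR766 (MOI = 0.5). Incubation ran 24 h at 37 C before TR-FRET detection of NS1; a drop in signal indicates inhibition.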
(Quantitative high-throughput screening tests each substance at several concentrations.)

The target of test [6] is T1, Tyrosine-protein phosphatase non-receptor type substrate 1 (Homo sapiens) + Leukocyte surface antigen CD47 (Homo sapiens) (UniProt P78324+Q08722). Put plainly: CD47-SIRPalpha protein protein interaction - LANCE assay qHTS validation (AID 1347057; active = well fitted curve in the direction sought with a large enough effect in the signal ratio, with a control signal flat, not every such curve was filed as active; the % refers to the signal ratio; note: series mostly up to about 38 µM). Summed up: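 First, His-tagged CD47 and Eu-labelled anti-His antibody met the compound for 30 min; next, site-specifically biotinylated SIRPalpha was added for 30 min; finally streptavidin-APC was added before reading the TR-FRET ratio.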
T1 sequence (P78324 whole entry, looked up): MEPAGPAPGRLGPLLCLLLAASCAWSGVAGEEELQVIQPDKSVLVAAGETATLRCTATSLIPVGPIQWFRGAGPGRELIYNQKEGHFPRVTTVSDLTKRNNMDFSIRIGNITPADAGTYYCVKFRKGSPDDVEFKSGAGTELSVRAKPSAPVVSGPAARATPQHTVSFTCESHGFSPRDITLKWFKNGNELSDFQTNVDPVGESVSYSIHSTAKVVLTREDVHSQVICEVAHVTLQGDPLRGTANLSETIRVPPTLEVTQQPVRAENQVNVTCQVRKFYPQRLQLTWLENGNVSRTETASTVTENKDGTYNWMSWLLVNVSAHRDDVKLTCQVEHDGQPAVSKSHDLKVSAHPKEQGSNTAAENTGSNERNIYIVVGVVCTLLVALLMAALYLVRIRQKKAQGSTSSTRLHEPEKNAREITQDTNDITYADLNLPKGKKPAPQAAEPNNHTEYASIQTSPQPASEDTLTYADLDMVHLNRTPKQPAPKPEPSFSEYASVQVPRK
T1 sequence (Q08722 whole entry, looked up): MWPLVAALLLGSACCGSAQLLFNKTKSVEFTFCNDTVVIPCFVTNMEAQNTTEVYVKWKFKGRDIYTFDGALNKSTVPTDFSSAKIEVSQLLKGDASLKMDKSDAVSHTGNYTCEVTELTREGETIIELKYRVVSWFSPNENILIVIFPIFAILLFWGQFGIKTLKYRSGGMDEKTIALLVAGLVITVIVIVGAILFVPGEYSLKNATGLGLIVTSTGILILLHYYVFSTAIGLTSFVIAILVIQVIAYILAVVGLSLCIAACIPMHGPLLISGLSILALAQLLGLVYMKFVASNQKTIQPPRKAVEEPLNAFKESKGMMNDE

In test [7] the target is T1, Tyrosine-protein phosphatase non-receptor type substrate 1 (Homo sapiens) + Leukocyte surface antigen CD47 (Homo sapiens). Put plainly: CD47-SIRPalpha protein protein interaction - HTRF assay qHTS validation (AID 1347058; active = well fitted curve in the direction sought with a large enough effect in the signal ratio, not every such curve was filed as active; the % refers to the signal ratio;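 note: recombinant soluble extracellular CD47 with His tag and biotinylated SIRPalpha domains; series mostly up to about 38 µM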). Summed up: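 TR-FRET read (Ch1/Ch2 ratio) of soluble extracellular CD47 and Avi-biotinylated SIRPalpha domains in PBS pH 7.4 with 0.05% IGEPAL; 7-point compound titration. Sequential 30 min room-temperature steps; non-biotinylated SIRPalpha as control inhibitor.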
In general terms: Time-resolved FRET reads energy transfer from a long-lived donor to a nearby acceptor.

Structures are written as SMILES. Where “and” joins values, the source holds several entries; their conditions need not be identical. Equal values may be shown once. Records with an inconclusive call do not appear. More than one record can exist for a structure, and the calls need not agree. Calls of active or inactive are those of the source. Unless noted, calls come from the whole dose curve; as a rule, active = well fitted curve in the direction sought with a large enough effect; inconclusive = small, poorly fitted or top-dose-only effect, or another doubt; inactive = no such curve, though single readings can be large; an effect the other way counts as inactive or inconclusive.

Chain of Atrial natriuretic peptide receptor 2 (Homo sapiens) (P20594 whole entry, looked up): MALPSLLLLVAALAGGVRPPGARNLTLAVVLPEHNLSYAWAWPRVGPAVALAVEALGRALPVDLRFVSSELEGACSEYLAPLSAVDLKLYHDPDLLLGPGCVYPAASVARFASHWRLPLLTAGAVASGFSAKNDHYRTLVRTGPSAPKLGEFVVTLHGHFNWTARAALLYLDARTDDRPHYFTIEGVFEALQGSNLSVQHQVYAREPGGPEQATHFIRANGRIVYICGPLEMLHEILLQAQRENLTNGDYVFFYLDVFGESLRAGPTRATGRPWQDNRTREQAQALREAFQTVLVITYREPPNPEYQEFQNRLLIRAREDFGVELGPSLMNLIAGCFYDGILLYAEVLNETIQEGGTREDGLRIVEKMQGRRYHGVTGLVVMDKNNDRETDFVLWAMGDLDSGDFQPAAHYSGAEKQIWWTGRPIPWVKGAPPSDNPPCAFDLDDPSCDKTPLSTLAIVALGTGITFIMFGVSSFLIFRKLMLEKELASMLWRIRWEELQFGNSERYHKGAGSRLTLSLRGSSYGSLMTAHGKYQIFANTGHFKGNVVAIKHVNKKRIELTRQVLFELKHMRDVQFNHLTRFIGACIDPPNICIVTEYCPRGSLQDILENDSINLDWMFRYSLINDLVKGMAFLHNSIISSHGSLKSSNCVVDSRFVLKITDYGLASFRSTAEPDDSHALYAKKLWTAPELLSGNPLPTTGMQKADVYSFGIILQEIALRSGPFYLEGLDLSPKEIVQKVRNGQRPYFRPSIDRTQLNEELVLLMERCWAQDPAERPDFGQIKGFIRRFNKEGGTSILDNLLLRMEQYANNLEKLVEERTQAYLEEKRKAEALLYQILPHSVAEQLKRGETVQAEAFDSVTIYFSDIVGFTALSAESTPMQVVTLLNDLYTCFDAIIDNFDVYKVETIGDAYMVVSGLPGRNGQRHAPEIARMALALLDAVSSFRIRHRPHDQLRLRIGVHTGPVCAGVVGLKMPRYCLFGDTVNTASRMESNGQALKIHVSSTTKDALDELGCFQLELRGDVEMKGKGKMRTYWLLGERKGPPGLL

For `FC(F)(F)c1ccc(C=Cc2nc(COc3ccc(CCCCn4ccnn4)cc3)co2)cc1`, the Potency entry in test [1] is “inactive”.

As to `C=CCc1cccc(C=NNC(=O)CN2CCN(Cc3ccccc3)CC2)c1O`, the Potency in test [1] is 10.5 µM (active); in test [5], 13.2 µM (active). Moreover, the compound was called inactive in test [2], in test [3], in test [4], in test [6] and in test [7]. Regarding `CC(C)C[C@@H](C(=O)N[C@H](C(=O)OC1CCCC1)c1ccccc1)[C@H](O)C(=O)NO`, the Potency in test [1] is 20.9 µM (active).

For `CN(C)N=Nc1nc[nH]c1C(N)=O`, the Potency in test [1] was 1.87 µM (active). Regarding `CN(CC=CC#CC(C)(C)C)Cc1cccc2ccccc12`, in test [1], the Potency result was “inactive”. As to `CO[C@H]1/C=C\O[C@@]2(C)Oc3c(C)c(O)c4c(O)c(c5c(nc6cc(C)ccn65)c4c3C2=O)NC(=O)C(C)=CC=C[C@H](C)[C@H](O)[C@@H](C)[C@@H](O)[C@@H](C)[C@H](OC(C)=O)[C@H]1C`, the Potency result in test [1] is “inactive”. For `CCCCC[C@H](O)C=C[C@H]1[C@H](O)CC(=O)[C@H]1CC=CCCCC(=O)O`, the Potency entry in test [1] is “inactive”. Consider `OC[C@H]1O[C@@H](O[C@H]2[C@@H](O)[C@@](O)(CO)O[C@@H]2CO)[C@H](O)[C@@H](O)[C@@H]1O`, for which the Potency entry in test [1] and in test [5] was “inactive” in each case.

With `NC(=O)c1ncn([C@@H]2O[C@H](CO)[C@@H](O)[C@@H]2O)n1`, the Potency result in test [1] is “inactive”. In the case of `CCc1cccc(CC)c1NC(=O)N1Cc2[nH]nc(NC(=O)c3ccc(N4CCN(C)CC4)cc3)c2C1`, the Potency result in test [1] and in test [5] was “inactive” throughout.

Turning to `COc1cc2nccc(Oc3ccc(NC(=O)Nc4cc(C)on4)c(Cl)c3)c2cc1OC`, the Potency in test [1] is 11.8 µM (active) and 13 µM (active). Regarding `C[C@H]1O[C@@H](n2cc(F)c(=O)[nH]c2=O)[C@H](O)[C@H]1O`, in test [1], the Potency was 18.7 µM (active). The call in test [2], in test [3] and in test [4] was inactive. The Potency result in test [5] is “inactive”. In the case of `Cc1ccccc1C(C(=O)NC1CCCCC1)N(C(=O)CNc1ccc(C#N)cc1)c1cccc(F)c1` (configuration not stated), the Potency result in test [1] and in test [5] was “inactive” throughout. Consider `COc1ccc(-c2ccc3ncc4c(c3c2)n(-c2ccc(N3CCNCC3)c(C(F)(F)F)c2)c(=O)n4C)cn1`, for which the Potency in test [1] is 8.3 nM (active) and 184 nM (active) and 206 nM (active); in test [5] it was 6.62 µM (active). In the case of `COc1cc2c(cc1OC)[C@@H]1Cc3ccc(OC)c(OC)c3CN1CC2`, the Potency entry in test [1] and in test [5] was “inactive” in each case. With `Cc1ccc2c(c1)c1c(n2CCc2ccc(C)nc2)CCN(C)C1`, the Potency entry in test [1] is “inactive”. On to `CNC(=O)c1c(-c2ccc(F)cc2)oc2cc(N(CCO)S(C)(=O)=O)c(C3CC3)cc12`, for which the Potency entry in test [1] and in test [5] was “inactive” throughout. As to `NS(=O)(=O)c1ccc(Nc2nc(OCC3CCCCC3)c3[nH]cnc3n2)cc1`, in test [1], the Potency result was “inactive”. As to `CON(C)C(=O)N1N=C(c2cc(F)ccc2F)S[C@]1(CCCN)c1ccccc1`, the figures for the Potency in test [1] and in test [5] were 0.0148 µM (active) and 14.8 µM (active), respectively. Regarding `CC(NCCc1ccc(O)cc1)C(O)c1ccc(O)cc1` (configuration not stated), the Potency result in test [1] and in test [5] was “inactive” in each case. Take `CN(C)CCOc1ccc(-c2nc(-c3ccc4c(c3)CCC4=NO)c(-c3ccncc3)[nH]2)cc1`: the Potency entry in test [1] was “inactive”. For the compound `CCC(=O)NCC[C@@H]1CCc2ccc3c(c21)CCO3`, the Potency entry in test [1] and in test [5] was “inactive” in each case. Regarding `CC(C)CNc1ccnc(NCc2csc(-c3ccccc3)n2)n1`, the Potency was 18.7 µM (active) and 10.3 µM (active) in test [1]; 26.4 µM (active) in test [5].

With `O=C(c1ccc(C(=O)N2CCC(N3CCCC3)CC2)c(Nc2ccccc2)c1)N1CCC(N2CCCC2)CC1`, the Potency entry in test [1] and in test [5] was “inactive” in each case. Regarding `CN[C@@H]1[C@@H](O)[C@@H](O[C@@H]2[C@@H](O)[C@H](O[C@H]3O[C@H](CN)[C@@H](O)[C@H](O)[C@@H]3O)[C@@H](N)C[C@@H]2NC(=O)[C@@H](O)CN)OC[C@]1(C)O`, the Potency entry in test [1] and in test [5] was “inactive” each time. With `CC(C)(CO)[C@@H](O)C(=O)NCCC(=O)O`, the Potency result in test [1] and in test [5] was “inactive” in each case. As to `CN1c2ccccc2C(=O)N2CCc3c([nH]c4ccccc34)C21` (configuration not stated), the Potency entry in test [1] was “inactive and 1.84 µM (active)”. For the same compound, the Potency entry in test [5] is “inactive”. In the case of `CC(C)C[C@@H](N)[C@H](O)C(=O)N[C@H](C(=O)N[C@H](C(=O)N[C@@H](CC(=O)O)C(=O)O)C(C)C)C(C)C`, the Potency entry in test [1] and in test [5] was “inactive” throughout. On to `CC(C)=CCCC(C)=CCCC(C)=CCCC(C)=CCCC(C)=CCCC(C)=CCCC(C)=CCCC(C)=CCCC(C)=CCO`, for which the Potency result in test [1] and in test [5] was “inactive” throughout. As to `C[C@H](CCC(=O)O)[C@H]1CC[C@H]2[C@H]3[C@@H](CC[C@]12C)[C@@]1(C)CC[C@@H](O)C[C@H]1C[C@@H]3O`, the Potency entry in test [1] and in test [5] was “inactive” in each case.
